Data published in the supplement of paper PMC10127200.
Structures can show the parent of a compound that is named as a salt.

Experiments:
Assay in all cases: Euclidean distance of Cell Painting phenotypic profile (signed KS, 77 features) to DMSO centroid (dimensionless distance); 5 or 10 uM (library dependent); higher = stronger phenotypic change vs DMSO (phenoactivity)
Settings in all cases: 48 h
786-O = tested on: 786-O
How it was run: (§1)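 Library compounds were applied at 10 or 5 uM, depending on the library, with 0.1% DMSO final, for 48 h to five cancer lines and a healthy fibroblast line. After staining, cells were imaged confocally at 20X across 9 fields per well, and Harmony extracted 77 features, each scored as a signed Kolmogorov-Smirnov statistic against vehicle wells on the same plate. Phenoactivity is the Euclidean distance between each profile and the median vehicle profile, with profiles first plate-position corrected, correlation-weighted and averaged over replicates at the top dose.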

A549 = tested on: A549
How it was run: as §1

DU145 = tested on: DU145
How it was run: as §1

FB = tested on: FB
How it was run: as §1

HEPG2 = tested on: HEPG2
How it was run: as §1

OVCAR4 = tested on: OVCAR4
How it was run: as §1

Compound	Euclidean distance (786-O)	Euclidean distance (A549)	Euclidean distance (DU145)	Euclidean distance (FB)	Euclidean distance (HEPG2)	Euclidean distance (OVCAR4)
O=C(Nc1ccccc1-c1cn2c(CN3CCNCC3)csc2n1)c1cnc2ccccc2n1	6.03	5.64	5.63	5.74	5.23	5.14
CC1CCc2cc(F)cc3c(=O)c(C(=O)O)cn1c23 (configuration not stated) [Flumequine]	1.37	0.57	1.32	0.897	0.704	1.44
CCn1nc(C(=O)O)c(=O)c2cc3c(cc21)OCO3 [Cinoxacin]	1.03	1.18	0.942	1.56	0.617	1
O=C(/C=C/c1ccccc1)NC(NC(=S)Nc1cccc2cccnc12)C(Cl)(Cl)Cl (configuration not stated) [Salubrinal]	0.979	1.28	1	1.21	1.04	1.28
CCOC(=O)[C@@H](N)Cc1ccc(-c2cc(O[C@H](c3ccc(Cl)cc3-n3ccc(C)n3)C(F)(F)F)nc(N)n2)cc1 [Telotristat Etiprate (LX 1606 Hippurate)]	3.69	1.52	2.43	2.23	1.13	1.3
C#Cc1cccc(Nc2ncnc3cc(OCCOC)c(OCCOC)cc23)c1 [Erlotinib HCl (OSI-744)]	1.55	1.87	1.94	1.57	0.884	2.37
Cn1nc(C(C)(C)C)cc1C(=O)N[C@@H](Cc1cccc(Cl)c1)C(=O)NCC#N [Cathepsin Inhibitor 1]	1.97	2.28	2.22	1.9	1.43	1.92
CC(C(=O)O)c1ccc2c(c1)CC(=O)c1ccccc1S2 (configuration not stated) [Zaltoprofen]	1.08	1.02	1.23	0.873	0.423	1.24
O=C(O)CNC(=O)c1ncc(-c2cccc(Cl)c2)cc1O [Vadadustat]	1.08	1.97	2.71	1.67	0.8	2.35
CCC1(c2c[nH]cn2)Cc2ccccc2C1 [Atipamezole]	0.467	0.642	0.626	0.848	0.484	0.675
CC(C)NC[C@@H](C(=O)N1CCN(c2ncnc3c2[C@H](C)C[C@H]3O)CC1)c1ccc(Cl)cc1 [Ipatasertib (GDC-0068)]	2.48	2.97	2.12	2.49	1.13	2.11
O=P(O)(O)OC(Cn1cncn1)(Cn1cncn1)c1ccc(F)cc1F [Fosfluconazole]	1.39	0.635	1.39	0.872	0.852	1.23
C#C[C@]1(O)CC[C@H]2[C@@H]3CCc4cc(OC5CCCC5)ccc4[C@H]3CC[C@@]21C [Quinestrol]	1.6	1.26	1.69	1.48	0.902	1.67
CO/N=C(\C(=O)N[C@@H]1C(=O)N2C(C(=O)OC(C)OC(C)=O)=C(COC(N)=O)CS[C@H]12)c1ccco1 (some centres not stated) [Cefuroxime axetil]	0.923	0.763	0.929	1.28	1.28	1.41
CC(=O)O[C@H]1C[C@@]2(C)[C@@H](C[C@@H](O)[C@H]3[C@@]4(C)CC[C@@H](O)[C@@H](C)[C@@H]4CC[C@@]32C)/C1=C(\CCC=C(C)C)C(=O)O [Fusidate Sodium]	1.27	0.59	1.88	1.32	0.533	1.2
NC(=O)c1ccc(OCCCN2CC3CCCC3C2)cc1 (configuration not stated)	1.32	1.16	1.39	1.36	0.495	1.23
CC[C@H](Nc1ncnc2[nH]cnc12)c1oc2ccccc2c(=O)c1-c1cccc(F)c1 [Tenalisib (RP6530)]	0.975	0.66	0.791	1.47	0.466	0.678
CN1C2CCCC1CC(NC(=O)c1nn(C)c3ccccc13)C2 (configuration not stated) [Granisetron HCl]	1.32	0.903	1.37	1.04	1.27	1
CC(C)CN(C[C@@H](O)[C@H](Cc1ccccc1)NC(=O)O[C@H]1CO[C@H]2OCC[C@H]21)S(=O)(=O)c1ccc(N)cc1 [Darunavir Ethanolate]	0.575	0.867	1.31	0.84	0.355	0.797
CCn1c(-c2nonc2N)nc2c(C#CC(C)(C)O)ncc(OC[C@H]3CCCNC3)c21	3.05	2.49	1.16	2	1.95	2.14
CN(C)CCC(c1ccccc1)c1ccccn1 (configuration not stated) [Pheniramine Maleate]	0.54	1.02	0.777	0.632	0.694	1.34
Cc1cc(-c2ccc(/N=N/c3ccc4c(S(=O)(=O)O)cc(S(=O)(=O)O)c(N)c4c3O)c(C)c2)ccc1/N=N/c1ccc2c(S(=O)(=O)O)cc(S(=O)(=O)O)c(N)c2c1O [Evans Blue]	0.929	0.808	0.955	1.65	0.481	1.37
O=C(O)C(Cc1c[nH]c2ccccc12)N1C(=O)c2ccccc2C1=O (configuration not stated)	0.991	0.979	0.681	0.852	0.417	0.641
CCN1CCN(C(=O)N[C@@H](C(=O)N[C@@H]2C(=O)N3C(C(=O)O)=C(CSc4nnnn4C)CS[C@H]23)c2ccc(O)cc2)C(=O)C1=O [Cefoperazone]	1.77	0.776	0.917	1.45	0.854	1.24

Compound	Euclidean distance (786-O)	Euclidean distance (A549)	Euclidean distance (DU145)	Euclidean distance (FB)	Euclidean distance (HEPG2)	Euclidean distance (OVCAR4)
Cc1[nH]c2ccccc2c1CCNC(=O)c1cccs1	0.729	2.31	0.821	0.779	0.553	1.45
COc1ccc(C2CC(=O)c3c(O)cc(OC4OC(COC5OC(C)C(O)C(O)C5O)C(O)C(O)C4O)cc3O2)cc1OC (configuration not stated) [Methyl-Hesperidin]	0.924	0.527	1.16	0.637	0.966	1.25
CC[C@@H](CO)NCCN[C@@H](CC)CO [Ethambutol HCl]	1.4	1.22	0.738	0.916	1.17	0.884
CO[C@@H](C)Cn1c(=O)n(C)c2cnc3ccc(-c4cncc(C(C)(C)O)c4)cc3c21	3.52	4.06	2.18	4.79	2.61	3.29
CN(C)C1CCN(C(=O)c2ccc(NC(=O)Nc3ccc(-c4nc(N5CCOCC5)nc(N5CCOCC5)n4)cc3)cc2)CC1	3.29	3.49	1.98	4.95	2.04	3.62
CC(C)(CO)[C@@H](O)C(=O)NCCC(=O)O [D-Pantothenate Sodium]	1.18	0.904	1.05	1.15	0.523	1.33
C[C@H](CCC(=O)O)[C@H]1CC[C@H]2[C@@H]3C[C@H](O)[C@@H]4C[C@H](O)CC[C@]4(C)[C@H]3CC[C@]12C [Hyodeoxycholic acid (HDCA)]	1.08	0.973	0.585	0.898	0.401	1.37
O=C(Oc1cc(S(=O)(=O)c2ccccc2)ccc1[N+](=O)[O-])c1ccc(Cl)cc1	1.76	1.8	1.4	1.14	1.96	1.27
CCN1CCN(c2ccc(Nc3cc(N(C)C(=O)Nc4c(Cl)c(OC)cc(OC)c4Cl)ncn3)cc2)CC1 [BGJ398 (NVP-BGJ398|Infigratinib)]	3.87	4	2.87	3.62	2.39	4.1
Nc1nnc(-c2cccc(Cl)c2Cl)c(N)n1 [Lamotrigine]	0.851	1.05	0.825	1.12	0.712	1.42
COc1cc(C(C)=O)ccc1OCCCN1CCC(c2noc3cc(F)ccc23)CC1 [Iloperidone]	1.83	1.43	0.93	1.43	0.503	1.87
CC(C)C[C@H](NC(=O)CNC(=O)c1cc(Cl)ccc1Cl)B1OC(=O)C(CC(=O)O)(CC(=O)O)O1	4.77	3.73	5.36	3.94	4.23	4.36
CN(C)c1ccc(O)c2c1C[C@H]1C[C@H]3[C@H](N(C)C)C(O)=C(C(N)=O)C(=O)[C@@]3(O)C(O)=C1C2=O [Minocycline HCl]	1.46	1.38	1.2	1.33	0.637	1.14
C=CC(=O)N1CCC([C@@H]2CCNc3c(C(N)=O)c(-c4ccc(Oc5ccccc5)cc4)nn32)CC1 [Zanubrutinib (BGB-3111)]	1.58	1.45	2.15	1.57	0.671	1.72
O=S(=O)(c1ccccc1)N(CC(F)(F)F)c1ccc(C(O)(C(F)(F)F)C(F)(F)F)cc1	1.13	1.85	1.07	1.62	2.12	1.43
CC(C)[C@H]1C(=O)N[C@@H](CCCNC(=N)N)C(=O)NCC(=O)N[C@@H](CC(=O)O)C(=O)N[C@H](Cc2ccccc2)C(=O)N1C [Cilengitide]	2.25	1.28	0.875	1.15	4.37	2.86
O=c1[nH]c(=O)n([C@H]2C[C@H](O)[C@@H](CO)O2)cc1I [Idoxuridine]	2.71	1.26	2.3	1.41	1.5	1.42
Cn1c(=O)c2c(ncn2CC(O)CO)n(C)c1=O (configuration not stated) [Dyphylline]	1.02	0.909	0.59	1.07	1.05	1.59
CCn1cc(C(=O)O)c(=O)c2cc(F)c(N3CCNCC3)nc21 [Enoxacin]	1.03	0.783	1.59	0.837	2.02	1.35
OC[C@H]1O[C@@H](O[C@@H]2[C@@H](CO)OC(O)(CO)[C@H]2O)[C@H](O)[C@@H](O)[C@H]1O (mixture of isomers) [Lactulose]	1.29	0.822	0.75	0.999	1.43	1.7
COc1ccc(-c2cnc3c(-c4cccc5ncccc45)cnn3c2)cc1	0.556	0.926	1.07	0.678	0.785	0.818
CC[C@@]1(O)C(=O)OCc2c1cc1n(c2=O)Cc2cc3c(CN(C)C)c(O)ccc3nc2-1 [Topotecan]	3.37	4.25	3.94	3.77	3.31	2.85
CN[C@@H]1[C@H](O)[C@H](NC)[C@H]2O[C@@]3(O)C(=O)C[C@@H](C)O[C@H]3O[C@@H]2[C@H]1O [Spectinomycin HCl]	0.726	0.814	1.28	1.21	0.977	1.02
